Molecules are shown by their SMILES. Inconclusive results are not listed. Activity calls are given as the source filed them. Unless noted, the call rests on the fitted dose curve; in most records, active means well fitted curve in the direction sought with a large enough effect in the repeat runs; inconclusive means weak or mixed curves; inactive means no such curve, though single readings can be large; an effect the other way counts as inactive or inconclusive.

The nature of assay [1]: qHTS assay to test for compound auto fluorescence at 535 nm (green) in HEK293 cells (AID 720680). In general terms: qHTS replaces the single test concentration by a dilution series.
Assay [2] can be described thus: qHTS assay to test for compound auto fluorescence at 460 nm (blue) in HEK293 cell free culture (AID 720681). An outline of the steps:
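Blue fluorescence (Ex 405/Em 460 nm, triamterene-equivalent) was read immediately after pin transfer of compound or DMSO into medium (DMEM, 10% FBS) without cells.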

Assay [3] in a line: qHTS assay to test for compound auto fluorescence at 535 nm (green) in HEK293 cell free culture (AID 720682). An outline of the steps:
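Green-channel intensity (Ex/Em 485/535 nm) was recorded from compound-treated wells containing only DMEM with 10% FBS. Fluorescein provided the equivalency standard.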

Assay [4] in a line: qHTS assay to test for compound auto fluorescence at 590 nm (red) in HEK293 cell free culture (AID 720683). The procedure, abridged: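 Red-channel autofluorescence of compounds in culture medium (DMEM, 10% FBS), no cells, measured at 540/590 nm. Rose Bengal sodium is the reference fluorophore for equivalence.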
Assay [5] can be described thus: qHTS assay to test for compound auto fluorescence at 590 nm (red) in HepG2 cell free culture (AID 720684). The procedure, abridged:
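No cells present: MEM + 10% FBS only. Compound pinned in, red label read (540/590 nm). Activity = fluorescence equivalent to Rose Bengal sodium.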

A short description of assay [6]: qHTS assay to test for compound auto fluorescence at 460 nm (blue) in HepG2 cell free culture (AID 720685). The procedure, abridged: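 Cell-free plates of MEM plus 10% FBS received 23 nL compound or DMSO vehicle; blue-channel (405/460 nm) intensity scored against triamterene as reference fluorophore.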
The nature of assay [7]: qHTS assay to test for compound auto fluorescence at 535 nm (green) in HepG2 cell free culture (AID 720686).
Assay [8] in a line: qHTS assay to test for compound auto fluorescence at 460 nm (blue) in HepG2 cells (AID 720687). The procedure, abridged: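 Blue-channel autofluorescence (Ex/Em 405/460 nm, triamterene-equivalent) was measured after 1 hr compound exposure at 37 C, 5% CO2. Cells were HepG2, plated overnight at 37 C in MEM plus 10% FBS.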
In assay [9] the target is Glucocorticoid receptor (Homo sapiens) (UniProt P04150). The assay is described as follows: qHTS assay to identify small molecule agonists of the glucocorticoid receptor (GR) signaling pathway (AID 720691; active means well fitted activation curve with a large enough effect in the signal ratio in the repeat runs, not every such curve was filed as active; the % refers to the signal ratio). The note with it: GR-bla HeLa, beta-lactamase reporter ratio, 18 h; activation: at 62.4 µM (top of the series). The procedure, abridged: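 Compounds in DMSO, alongside positive controls, were added to GR-bla HeLa reporter cells and incubated 18 h at 37 C; GRE-driven beta-lactamase was detected by fluorescence after 2 h with FRET substrate at room temperature.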

Assay [10] has the same target. Nature of the assay: qHTS assay to identify small molecule antagonists of the glucocorticoid receptor (GR) signaling pathway (AID 720692; active means well fitted inhibition curve with a large enough effect in the signal ratio in the repeat runs, not every such curve was filed as active; the % refers to the signal ratio). The procedure, abridged: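 In a 1536-well cell format, compounds were added 4 h after seeding GR-bla HeLa cells, together with dexamethasone at 5 nM final; reporter activity was measured by FRET-substrate fluorescence following 18 h at 37 C.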

A short description of assay [11]: qHTS assay to identify small molecule antagonists of the glucocorticoid receptor (GR) signaling pathway - cell viability counter screen (AID 720693). Further: nearly all actives have a fitted effect of over 55% in size.
Assay [12] can be described thus: qHTS assay for identifying genotoxic compounds that show differential cytotoxicity against isogenic chicken DT40 cell lines with known DNA damage response pathways - wild type cell line (AID 743012). Further: nearly all actives have a fitted effect of over 60% in size. Further: potency means the concentration at half of the fitted maximal effect. An outline of the steps:
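Viability of DNA repair-proficient chicken DT40 cells was assessed by CellTiter-Glo luminescence following 40 h compound exposure at 37 C/5% CO2.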

The nature of assay [13]: qHTS assay for identifying genotoxic compounds that show differential cytotoxicity against isogenic chicken DT40 cell lines with known DNA damage response pathways - Rev3 mutant cell line (AID 743014). Further: nearly all actives have a fitted effect of over 55% in size. Further: potency means the concentration at half of the fitted maximal effect.
Assay [14] is described as follows: qHTS assay for identifying genotoxic compounds that show differential cytotoxicity against isogenic chicken DT40 cell lines with known DNA damage response pathways - Rad54/Ku70 mutant cell line (AID 743015). Further: nearly all actives have a fitted effect of over 60% in size. Further: potency means the concentration at half of the fitted maximal effect.
Assay [15] in a line: qHTS assay to identify small molecule antagonists of the androgen receptor (AR) signaling pathway - cell viability counter screen (AID 743033; further: nearly all actives have a fitted effect of over 45% in size).
Assay [16] in a line: qHTS assay to identify small molecule antagonists of the androgen receptor (AR) signaling pathway using the MDA cell line - cell viability counter screen (AID 743041; further: nearly all actives have a fitted effect of over 45% in size). An outline of the steps: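 Using the breast carcinoma line MDA-kb2 AR-luc, test chemicals were co-incubated with R1881 for 16 h; CellTiter-Fluor reagent, added at 15.5 h, provided a fluorescence measure of live cells.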

The target of assay [17] is Androgen receptor (Homo sapiens) (UniProt P10275). Nature of the assay: qHTS assay to identify small molecule agonists of the androgen receptor (AR) signaling pathway using the MDA cell line (AID 743040; further: nearly all actives have a fitted effect of over 20% in size). An outline of the steps:
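Stable MMTV-luciferase reporter in MDA-kb2 cells; note the promoter carries GR as well as AR response elements. 16 h compound treatment, 37C, 0% CO2; ONE-Glo luminescence endpoint.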

For assay [18] the target is unchanged. The assay is described as follows: qHTS assay to identify small molecule antagonists of the androgen receptor (AR) signaling pathway using the MDA cell line (AID 743042; further: nearly all actives have a fitted effect of over 55% in size). An outline of the steps: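 Antagonist mode: compounds plus R1881 agonist added to MDA-kb2 AR-luc cells, incubated 16 h at 37C. Luciferase reporter luminescence quantified, with multiplexed CellTiter-Fluor readout for cell viability.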

Glucocorticoid receptor (Homo sapiens), sequence (P04150 whole entry, looked up): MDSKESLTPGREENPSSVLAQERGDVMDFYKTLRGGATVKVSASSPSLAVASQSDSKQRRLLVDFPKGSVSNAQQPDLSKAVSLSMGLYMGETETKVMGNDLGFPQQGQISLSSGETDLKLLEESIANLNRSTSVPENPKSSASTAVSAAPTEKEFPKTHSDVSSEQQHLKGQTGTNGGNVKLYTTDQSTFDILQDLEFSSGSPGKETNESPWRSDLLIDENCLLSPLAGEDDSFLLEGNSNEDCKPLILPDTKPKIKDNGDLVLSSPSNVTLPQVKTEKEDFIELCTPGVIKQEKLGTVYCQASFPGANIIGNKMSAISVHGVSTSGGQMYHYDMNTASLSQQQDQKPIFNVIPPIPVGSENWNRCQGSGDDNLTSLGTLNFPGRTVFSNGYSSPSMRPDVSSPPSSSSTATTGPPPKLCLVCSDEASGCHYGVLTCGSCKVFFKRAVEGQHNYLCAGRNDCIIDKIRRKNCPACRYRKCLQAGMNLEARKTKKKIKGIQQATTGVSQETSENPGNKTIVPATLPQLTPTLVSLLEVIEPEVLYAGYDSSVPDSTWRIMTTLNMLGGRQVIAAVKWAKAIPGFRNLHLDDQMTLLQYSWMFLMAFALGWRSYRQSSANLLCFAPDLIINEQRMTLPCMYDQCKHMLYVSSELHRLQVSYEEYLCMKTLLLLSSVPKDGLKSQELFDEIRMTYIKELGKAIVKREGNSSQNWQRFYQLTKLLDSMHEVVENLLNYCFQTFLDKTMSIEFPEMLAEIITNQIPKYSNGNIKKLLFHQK
Androgen receptor (Homo sapiens), sequence (P10275 whole entry, looked up): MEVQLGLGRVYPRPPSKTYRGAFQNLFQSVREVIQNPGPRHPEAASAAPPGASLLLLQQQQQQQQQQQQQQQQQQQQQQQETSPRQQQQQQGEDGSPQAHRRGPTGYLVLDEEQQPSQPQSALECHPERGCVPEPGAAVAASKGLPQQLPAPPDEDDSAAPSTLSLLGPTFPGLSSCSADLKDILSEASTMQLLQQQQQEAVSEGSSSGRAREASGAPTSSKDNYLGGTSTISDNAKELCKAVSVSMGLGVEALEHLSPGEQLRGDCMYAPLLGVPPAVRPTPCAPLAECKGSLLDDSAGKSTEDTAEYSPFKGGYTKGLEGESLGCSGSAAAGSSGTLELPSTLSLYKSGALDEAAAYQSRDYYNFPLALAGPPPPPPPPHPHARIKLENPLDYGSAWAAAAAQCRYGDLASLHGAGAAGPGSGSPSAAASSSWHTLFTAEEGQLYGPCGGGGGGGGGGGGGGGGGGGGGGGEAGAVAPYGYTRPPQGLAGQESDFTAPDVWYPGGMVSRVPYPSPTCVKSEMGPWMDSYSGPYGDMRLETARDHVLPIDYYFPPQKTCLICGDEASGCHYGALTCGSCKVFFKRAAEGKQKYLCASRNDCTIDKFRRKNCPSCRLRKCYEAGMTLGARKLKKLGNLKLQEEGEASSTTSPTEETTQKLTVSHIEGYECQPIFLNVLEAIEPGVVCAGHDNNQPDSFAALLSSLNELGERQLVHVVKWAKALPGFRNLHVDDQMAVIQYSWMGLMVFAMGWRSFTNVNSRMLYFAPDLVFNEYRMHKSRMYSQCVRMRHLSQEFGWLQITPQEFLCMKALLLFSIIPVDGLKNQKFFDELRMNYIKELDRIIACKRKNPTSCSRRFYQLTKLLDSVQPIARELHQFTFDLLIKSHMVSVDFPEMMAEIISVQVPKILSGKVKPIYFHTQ

Regarding `O=[N+]([O-])c1ccc(CCl)cc1`, the call in [1], in assay [3], in [4] and in assay [5] was inactive. The Potency result in assay [2], in assay [6], in assay [7], in [8], in assay [9] and in assay [10] was “inactive” in each case. Besides, the Potency result in assay [11], in assay [12], in assay [13], in assay [14], in assay [15] and in assay [16] was “inactive” throughout.
`COc1ccc2c3c1O[C@H]1[C@H](O)CC[C@H]4[C@@H](C2)N(C)CC[C@@]341`: the outcome in assay [1], in [3], in [4] and in assay [5] was inactive. Also, the Potency entry in assay [2], in [6], in assay [7], in [8], in [9] and in assay [10] was “inactive” throughout. For the same compound, the Potency entry in assay [12], in assay [13], in assay [14], in assay [15] and in assay [16] was “inactive” in each case.
As for `[O]=[Cr][O][Cr]=[O]`, the compound was called inactive in [1], in assay [3], in assay [4] and in [5]. Further, the Potency result in [2], in assay [6], in assay [7], in assay [8], in [9] and in assay [10] was “inactive” throughout. For the same compound, the Potency result in assay [11], in assay [12], in assay [14], in assay [15] and in [16] was “inactive” each time.
For `ClC1(Cl)C2(Cl)C3(Cl)C4(Cl)C(Cl)(Cl)C5(Cl)C3(Cl)C1(Cl)C5(Cl)C24Cl` (stereo not drawn), the compound was called inactive in [1], in assay [3], in assay [4], in [5] and in assay [17]. Further, the Potency entry in assay [2], in assay [6], in assay [7], in assay [8], in assay [9] and in assay [10] was “inactive” each time. For the same compound, the Potency entry in assay [12], in assay [14], in assay [15], in [16] and in assay [18] was “inactive” each time.
In the case of `COC(=O)c1cc(Oc2ccc(Cl)cc2Cl)ccc1[N+](=O)[O-]`, the compound was called inactive in assay [1], in [3], in assay [4] and in assay [5]. For the same compound, the Potency entry in assay [2], in assay [6], in assay [7], in [8], in [9] and in [10] was “inactive” throughout. Further, the Potency result in assay [11], in assay [15] and in assay [16] was “inactive” in each case. For the same compound, the Potency in assay [12] was 9.69 µM (active); in assay [13] it was 12.2 µM (active); in assay [14] it was 24.3 µM (active).
`c1cc[n+]2c(c1)-c1cccc[n+]1CC2`: the compound was called inactive in assay [1], in assay [3], in [4] and in assay [5]. Besides, the Potency entry in assay [2], in [6], in assay [7], in assay [8], in assay [9] and in assay [10] was “inactive” in each case. Also, the Potency entry in assay [11] and in assay [16] was “inactive” in each case. Besides, the Potency in [12] was 3.35 µM (active); in assay [13] it was 3.35 µM (active); in assay [14] it was 2.37 µM (active).
Take `CCOP(=O)(OCC)Oc1cc(C)nc(C(C)C)n1`: the result in assay [1], in assay [3], in assay [4] and in [5] was inactive. In addition, the Potency result in assay [2], in [6], in [7], in [8], in assay [9] and in assay [11] was “inactive” throughout. Further, the Potency result in [12], in assay [13], in [14], in assay [15] and in assay [16] was “inactive” throughout.

For the origin of these results see PubChem BioAssay (Tox21).
